The supplement of paper PMC10127200
Where a name gives a salt, the structure may show the parent alone.

Legend:
Test in all cases: Euclidean distance of Cell Painting phenotypic profile (signed KS, 77 features) to DMSO centroid (dimensionless distance); 5 or 10 uM (library dependent); higher = stronger phenotypic change vs DMSO (phenoactivity)
Details in all cases: 48 h
786-O = tested on: 786-O
Outline: (§1)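 Library compounds were applied at 10 or 5 uM, depending on the library, with 0.1% DMSO final, for 48 h to five cancer lines and a healthy fibroblast line. After staining, cells were imaged confocally at 20X across 9 fields per well, and Harmony extracted 77 features, each scored as a signed Kolmogorov-Smirnov statistic against vehicle wells on the same plate. Phenoactivity is the Euclidean distance between each profile and the median vehicle profile, with profiles first plate-position corrected, correlation-weighted and averaged over replicates at the top dose.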

A549 = tested on: A549
Outline: as §1

DU145 = tested on: DU145
Outline: as §1

FB = tested on: FB
Outline: as §1

HEPG2 = tested on: HEPG2
Outline: as §1

OVCAR4 = tested on: OVCAR4
Outline: as §1

| SMILES | Euclidean distance (786-O) | Euclidean distance (A549) | Euclidean distance (DU145) | Euclidean distance (FB) | Euclidean distance (HEPG2) | Euclidean distance (OVCAR4) |
| --- | --- | --- | --- | --- | --- | --- |
| COc1ccc2cccc(CCNC(C)=O)c2c1 [Agomelatine] | 0.998 | 0.774 | 0.825 | 0.747 | 0.603 | 0.58 |
| COc1ccnc(C[S+]([O-])c2nc3cc(OC(F)F)ccc3[nH]2)c1OC (stereo not drawn) [Pantoprazole] | 1.16 | 0.522 | 0.784 | 0.822 | 1.62 | 1.62 |
| CC/C(=C(\c1ccccc1)c1ccc(OCCN(C)C)cc1)c1ccccc1 [Tamoxifen Citrate] | 1.05 | 2.39 | 1.36 | 1.45 | 1.5 | 1.36 |
| COc1cc2ncnc(Nc3cccc(Cl)c3)c2cc1OC [AG-1478 (Tyrphostin AG-1478)] | 1.39 | 1.29 | 1.45 | 1.21 | 0.941 | 0.649 |
| C[C@@H](Nc1cc(F)cc(F)c1)c1cc(C(=O)N(C)C)cc2c(=O)cc(N3CCOCC3)oc12 | 2.04 | 1.94 | 1.72 | 2.79 | 0.984 | 2.9 |
| N=C(N)NCCN1CCCCCCC1 [Guanethidine Monosulfate] | 1.05 | 1.78 | 0.775 | 1.38 | 0.975 | 1.68 |
| CCN(CC)C(=S)SSC(=S)N(CC)CC [Disulfiram] | 1.95 | 1.78 | 1.34 | 2.84 | 0.547 | 1.32 |
| CC(C)NCC(O)COc1cccc2[nH]c3ccccc3c12 (stereo not drawn) [Carazolol] | 1.27 | 0.789 | 1.12 | 0.974 | 1.07 | 1.31 |
| O=C(Cc1cccc(OC(F)(F)F)c1)Nc1ccc(CCCCc2nnc(NC(=O)Cc3ccccn3)s2)nn1 | 2.27 | 2.41 | 1.99 | 3.38 | 2.75 | 2.28 |
| CC(C)[C@H]1C(=O)N[C@@H](CCCNC(=N)N)C(=O)NCC(=O)N[C@@H](CC(=O)O)C(=O)N[C@H](Cc2ccccc2)C(=O)N1C [Cilengitide] | 2.25 | 1.28 | 0.875 | 1.15 | 4.37 | 2.86 |
| CC1(C)CCC[C@]2(C)[C@H]3CC(=O)O[C@]3(C)CC[C@@H]12 [Sclareolide] | 1.98 | 1.52 | 1.35 | 0.844 | 1.58 | 1.36 |
| Cc1ncc([N+](=O)[O-])n1CCOC(=O)c1ccccc1 [Metronidazole Benzoate] | 0.984 | 1.41 | 0.885 | 1.58 | 0.486 | 0.922 |
| CCc1cc(C(N)=O)ccc1-n1nc(C(C)C)c2c(-n3cnc(-c4cnn(C)c4)c3)ccnc21 | 3.26 | 3.06 | 3.79 | 3.38 | 3.38 | 2.86 |
| C#C[C@]1(O)CC[C@H]2[C@@H]3CCc4cc(OC5CCCC5)ccc4[C@H]3CC[C@@]21C [Quinestrol] | 1.6 | 1.26 | 1.69 | 1.48 | 0.902 | 1.67 |
| COc1ccc(-c2cc(=O)c3c(OC)c(OC)c(OC)c(OC)c3o2)cc1 [Tangeretin] | 0.981 | 1.05 | 1.17 | 0.742 | 0.656 | 1.06 |
| COC(=O)c1ccc(O)cc1 [Methyl 4-hydroxybenzoate] | 0.944 | 0.453 | 0.654 | 0.862 | 0.627 | 1.19 |
| O[C@@H]1CO[C@H]2[C@@H]1OC[C@@H]2O [Isosorbide] | 1.15 | 0.673 | 1.24 | 1.02 | 0.565 | 1.64 |
| Cc1c(Cn2c(C)nc3c(C(=O)O)cc(N4CCOCC4)cc32)cccc1C(F)(F)F | 2.39 | 1.14 | 1.28 | 1.21 | 0.982 | 1.33 |
| CCn1cc(C(=O)O)c(=O)c2ccc(C)nc21 [Nalidixic acid] | 1.33 | 0.755 | 1.12 | 1.07 | 0.602 | 1.5 |

| SMILES | Euclidean distance (786-O) | Euclidean distance (A549) | Euclidean distance (DU145) | Euclidean distance (FB) | Euclidean distance (HEPG2) | Euclidean distance (OVCAR4) |
| --- | --- | --- | --- | --- | --- | --- |
| CCOC(=O)C1=C(COCCN)NC(C)=C(C(=O)OC)[C@@H]1c1ccccc1Cl [Levamlodipine] | 0.971 | 0.702 | 0.684 | 1.12 | 0.978 | 0.931 |
| CC1(C)OC(=O)NC1=O [5.5-Dimethyloxazolidine-2.4-dione] | 0.865 | 0.849 | 1.06 | 1.02 | 0.557 | 0.894 |
| Cc1c(-c2ccnn2C)cc(C(=O)NCc2ccc(S(C)(=O)=O)cn2)c(=O)n1-c1cccc(C(F)(F)F)c1 [Alvelestat (AZD9668)] | 1.01 | 1.73 | 1.04 | 1.06 | 0.869 | 0.81 |
| CC(C)(O/N=C(\C(=O)N[C@@H]1C(=O)N2C(C(=O)[O-])=C(C[n+]3ccccc3)CS[C@H]12)c1csc(N)n1)C(=O)O [Ceftazidime] | 1.39 | 0.613 | 0.815 | 1.06 | 0.385 | 1.62 |
| O=C(O)c1ccccc1Nc1cccc(C(F)(F)F)c1 [Flufenamic acid] | 1.11 | 1.08 | 0.674 | 1.09 | 0.711 | 1.36 |
| CCOc1ccn(-c2ccc(F)cc2)c(=O)c1C(=O)Nc1ccc(Oc2ccnc(N)c2Cl)c(F)c1 | 1.2 | 3.4 | 1.66 | 2.27 | 1.66 | 2.55 |
| O=C(O)[C@]1(Cc2cccc(Nc3nccs3)n2)CC[C@@H](Oc2cccc(Cl)c2F)CC1 | 2.59 | 3.36 | 0.648 | 0.818 | 0.498 | 2.16 |
| CCCOc1ccc(S(=O)(=O)NCCC2CCCN2C)cc1-c1nc2c(CCC)nn(C)c2c(=O)[nH]1 (stereo not drawn) [Udenafil] | 1.13 | 1.12 | 1.49 | 1.77 | 1.61 | 1.41 |
| COc1cc(N2CCC(N3CCN(C)CC3)CC2)ccc1Nc1ncc(Cl)c(Nc2ccccc2P(C)(C)=O)n1 | 1.49 | 2.29 | 2.68 | 4.2 | 1.51 | 1.74 |
| CC(O)(P(=O)(O)O)P(=O)(O)O [Etidronate] | 1.27 | 1.25 | 1.1 | 1.04 | 0.55 | 1.15 |
| O=c1[nH]cnc2nc[nH]c12 [Hypoxanthine] | 1.19 | 1.2 | 1.16 | 1.66 | 0.856 | 2.43 |
| Cc1cn(-c2cc(NC(=O)c3ccc(C)c(Nc4nccc(-c5cccnc5)n4)c3)cc(C(F)(F)F)c2)cn1 [Nilotinib hydrochloride] | 2.28 | 4.11 | 3.01 | 1.85 | 3.37 | 3.14 |
| CCCC(=O)O[C@]1(C(=O)CO)CC[C@H]2[C@@H]3CCC4=CC(=O)CC[C@]4(C)[C@H]3[C@@H](O)C[C@@]21C [Hydrocortisone butyrate] | 1.21 | 2.18 | 1.87 | 1.7 | 1.87 | 2.45 |
| NC(=O)[C@@H]1CC[C@@H]2CN1C(=O)N2OS(=O)(=O)O [Avibactam sodium] | 1.03 | 0.85 | 0.722 | 0.925 | 0.607 | 1.24 |
| CS(=O)(=O)c1ccc([C@@H](O)[C@@H](CO)NC(=O)C(Cl)Cl)cc1 [Thiamphenicol] | 1.41 | 0.742 | 0.68 | 1.08 | 0.983 | 1.15 |
| C[C@]12CC[C@H](O)CC1=CC[C@@H]1[C@@H]2CC[C@]2(C)C(n3cnc4ccccc43)=CC[C@@H]12 [Galeterone] | 0.604 | 1.11 | 0.901 | 1.35 | 2.1 | 1.04 |
| CN(C)CCCN1c2ccccc2CCc2ccccc21 [Imipramine HCl] | 1.05 | 0.896 | 1.15 | 1.55 | 1.13 | 1.33 |
| CC(C)c1cc(C(C)C)c(CC(=O)NS(=O)(=O)Oc2c(C(C)C)cccc2C(C)C)c(C(C)C)c1 [Avasimibe] | 4.24 | 1.79 | 0.813 | 0.86 | 0.752 | 0.819 |
| C/C=C1\[C@H]2C=C(C)C[C@]1(N)c1ccc(=O)[nH]c1C2 [(-)-Huperzine A (HupA)] | 1.09 | 0.676 | 0.79 | 0.881 | 0.528 | 1.07 |
